Test results as given in PubChem BioAssay (Tox21).
Records with an inconclusive call do not appear. Where a call stands in place of a potency, no number is given. Values without a mark were called inactive. Active and inactive are the calls of the source. Unless noted, calls follow the shape of the dose curve; as a rule, active = well fitted curve in the direction sought with a large enough effect in the repeat runs; inconclusive = weak or mixed curves; inactive = no such curve, though single readings can be large; an effect the other way counts as inactive or inconclusive.

Assays:
[1] = qHTS assay to identify small molecule agonists of the peroxisome proliferator-activated receptor delta (PPARd) signaling pathway - cell viability counter screen (AID 743211); also: nearly all actives have a fitted effect of over 55% in size
In short: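 PPARd-bla HEK293H cells (UAS-beta-lactamase reporter) were treated with compounds for 17 h at 37 C. Viability was then read in the same wells by CellTiter-Glo luminescence after 30 min at room temperature.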

[2] = target: Peroxisome proliferator-activated receptor delta (Homo sapiens) (UniProt Q03181); assay: qHTS assay to identify small molecule agonists of the peroxisome proliferator-activated receptor delta (PPARd) signaling pathway (AID 743212; calls by dose curve)
Sequence of Peroxisome proliferator-activated receptor delta (Homo sapiens) (Q03181 whole entry, looked up): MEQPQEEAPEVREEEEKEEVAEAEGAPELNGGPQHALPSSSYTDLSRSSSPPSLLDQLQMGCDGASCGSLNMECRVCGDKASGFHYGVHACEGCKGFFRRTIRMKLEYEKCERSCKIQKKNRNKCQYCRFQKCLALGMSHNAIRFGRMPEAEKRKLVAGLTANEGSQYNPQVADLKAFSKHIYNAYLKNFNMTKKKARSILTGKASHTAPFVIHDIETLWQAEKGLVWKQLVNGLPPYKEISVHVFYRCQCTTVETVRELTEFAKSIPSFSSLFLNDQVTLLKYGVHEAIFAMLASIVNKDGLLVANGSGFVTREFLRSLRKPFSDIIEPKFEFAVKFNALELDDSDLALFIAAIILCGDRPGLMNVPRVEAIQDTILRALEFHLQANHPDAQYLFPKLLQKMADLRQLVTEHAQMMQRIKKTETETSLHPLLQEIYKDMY
In short: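 HEK293H UAS-bla reporter cells, human PPARd system; compounds delivered in DMSO after 5 h plating, then at 37 C. Beta-lactamase FRET read, 2 h RT substrate step.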

[3] = qHTS assay to identify small molecule antagonists of the peroxisome proliferator-activated receptor delta (PPARd) signaling pathway - cell viability counter screen (AID 743213); also: nearly all actives have a fitted effect of over 50% in size
In short: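 Same-well viability: cells pre-incubated 5 h, dosed with compound plus 300 nM L165041, kept 17 h at 37 C, FRET substrate 2 h RT, then CellTiter-Glo 30 min RT and luminescence.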

[4] = target: Peroxisome proliferator-activated receptor delta (Homo sapiens) (UniProt Q03181); assay: qHTS assay to identify small molecule antagonists of the peroxisome proliferator-activated receptor delta (PPARd) signaling pathway (AID 743215; active = well fitted inhibition curve with a large enough effect in the signal ratio in the repeat runs, not every such curve was filed as active; the % refers to the signal ratio;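 also: cells stimulated with agonist L165041 at 300 nM final during compound exposure; series mostly up to about 62 µM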)
In short: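 Antagonist-mode beta-lactamase reporter screen: HEK293H cells with UAS-bla under PPARd control, stimulated by 300 nM L165041 (final) alongside test compound for 17 h at 37 C, then FRET fluorescence after 2 h substrate incubation.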

[5] = target: Bile acid receptor (Homo sapiens) (UniProt Q96RI1); assay: qHTS assay to identify small molecule antagonists of the farnesoid-X-receptor (FXR) signaling pathway (AID 743217; active = well fitted inhibition curve with a large enough effect in the signal ratio in the repeat runs, not every such curve was filed as active; the % refers to the signal ratio)
Sequence of Bile acid receptor (Homo sapiens) (Q96RI1 whole entry, looked up): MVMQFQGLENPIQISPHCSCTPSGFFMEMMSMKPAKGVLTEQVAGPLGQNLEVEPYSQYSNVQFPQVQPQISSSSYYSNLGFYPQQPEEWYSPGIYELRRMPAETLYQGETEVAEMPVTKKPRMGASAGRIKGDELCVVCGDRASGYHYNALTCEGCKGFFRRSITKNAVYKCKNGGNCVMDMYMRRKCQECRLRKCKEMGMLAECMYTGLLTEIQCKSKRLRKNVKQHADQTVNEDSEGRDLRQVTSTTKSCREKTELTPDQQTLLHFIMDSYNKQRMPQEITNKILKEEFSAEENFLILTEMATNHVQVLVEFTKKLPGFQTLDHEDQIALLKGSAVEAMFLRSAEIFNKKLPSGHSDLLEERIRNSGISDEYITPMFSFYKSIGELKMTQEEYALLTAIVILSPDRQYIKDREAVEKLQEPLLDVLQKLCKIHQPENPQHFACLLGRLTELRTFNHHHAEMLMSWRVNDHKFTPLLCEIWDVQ
In short: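 Beta-lactamase reporter under UAS control in HEK 293T cells; compound exposure 16 h at 37 °C in the presence of chenodeoxycholic acid (50 uM final); signal from B/G FRET substrate after 2 h at room temperature.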

[6] = qHTS assay to identify small molecule agonists of the farnesoid-X-receptor (FXR) signaling pathway - cell viability counter screen (AID 743218); also: nearly all actives have a fitted effect of over 45% in size
In short: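 In GeneBLAzer FXR-UAS-bla HEK 293T cells, compounds act for 16 h at 37 C. Cell viability is then scored in the reporter wells by CellTiter-Glo, 30 min at RT, luminescence.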

[7] = target: Bile acid receptor (Homo sapiens) (UniProt Q96RI1); assay: qHTS assay to identify small molecule agonists of the farnesoid-X-receptor (FXR) signaling pathway (AID 743220; active = well fitted activation curve with a large enough effect in the signal ratio in the repeat runs, not every such curve was filed as active; the % refers to the signal ratio)
In short: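 Beta-lactamase reporter under UAS control in GeneBLAzer FXR HEK 293T cells (5000/well) measured with LiveBLAzer FRET substrate after 2 h at room temperature. Compound exposure lasted 16 h at 37C.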

[8] = qHTS assay to identify small molecule antagonists of the farnesoid-X-receptor (FXR) signaling pathway - cell viability counter screen (AID 743221; active = well fitted cell-killing curve with a large enough effect in the repeat runs, not every such curve was filed as active; also: nearly all actives have a fitted effect of over 50% in size)
In short: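 FXR-UAS-bla HEK 293T cells were treated with test compounds plus chenodeoxycholic acid (50 uM final) for 16 h at 37 C. Cell viability in the same wells was then read as CellTiter-Glo luminescence after 30 min at room temperature.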

[9] = target: Vitamin D3 receptor (Homo sapiens) (UniProt P11473); assay: qHTS assay to identify small molecule agonists of the vitamin D receptor (VDR) signaling pathway (AID 743222; calls by dose curve)
Sequence of Vitamin D3 receptor (Homo sapiens) (P11473 whole entry, looked up): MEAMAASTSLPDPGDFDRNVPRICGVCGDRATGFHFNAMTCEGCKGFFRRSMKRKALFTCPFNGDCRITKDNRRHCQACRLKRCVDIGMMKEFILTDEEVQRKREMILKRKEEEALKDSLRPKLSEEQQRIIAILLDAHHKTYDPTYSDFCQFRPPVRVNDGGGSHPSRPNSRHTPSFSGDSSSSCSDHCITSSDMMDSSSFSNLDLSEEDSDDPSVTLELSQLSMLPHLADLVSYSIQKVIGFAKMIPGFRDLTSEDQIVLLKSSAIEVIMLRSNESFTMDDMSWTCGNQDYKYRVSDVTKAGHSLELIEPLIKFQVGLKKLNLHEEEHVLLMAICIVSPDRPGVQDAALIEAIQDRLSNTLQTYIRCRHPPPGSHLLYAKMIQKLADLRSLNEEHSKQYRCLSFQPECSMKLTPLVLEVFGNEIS
In short: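 Agonist activity measured in VDR-bla reporter cells. Exposure 16 h, 37C, 5% CO2; detection by B/G FRET substrate, 2 h RT.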

[10] = target: Vitamin D3 receptor (Homo sapiens) (UniProt P11473); assay: qHTS assay to identify small molecule antagonists of the vitamin D receptor (VDR) signaling pathway (AID 743223; active = well fitted inhibition curve with a large enough effect in the signal ratio in the repeat runs, not every such curve was filed as active; the % refers to the signal ratio)
In short: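 VDR-bla cells were plated, incubated 4 h at 37C, then given compound and 1alpha,25-dihydroxyvitamin D3 (3 nM final). After 16 h at 37C, LiveBLAzer B/G FRET substrate was added for 2 h at room temperature and fluorescence read.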

[11] = qHTS assay to identify small molecule antagonists of the vitamin D receptor (VDR) signaling pathway - cell viability counter screen (AID 743225); also: nearly all actives have a fitted effect of over 50% in size
In short: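 VDR-bla HEK 293T cells, 4 h pre-incubation at 37C, then compound plus 1-alpha,25-dihydroxyvitamin D3 (3 nM final) for 16 h. After the beta-lactamase FRET read, CellTiter-Glo was added to the same wells; luminescence after 30 min at room temperature.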

[12] = qHTS assay to identify small molecule agonists of the NFkB signaling pathway (AID 1159509; active = well fitted curve in the direction sought with a large enough effect in the signal ratio in the repeat runs, not every such curve was filed as active; the % refers to the signal ratio; also: series mostly up to about 61 µM)
In short: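 After overnight attachment, reporter cells received test compounds, DMSO or positive controls and were incubated 5 hr at 37 C. FRET substrate was then added for 1.5 hr at room temperature before dual-emission fluorescence reading.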

[13] = qHTS assay to identify small molecule agonists of the NFkB signaling pathway - cell viability counter screen (AID 1159515; calls by dose curve; also: series mostly up to about 61 µM; nearly all actives have a fitted effect of over 55% in size)
In short: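 Viability in NFkB-bla ME-180 cells was measured by CellTiter-Glo luminescence, 30 min room temperature, in wells already treated 5 hr with compounds and read for reporter FRET.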

[14] = qHTS assay to identify small molecule agonists of the endoplasmic reticulum stress response signaling pathway (AID 1159516; active = well fitted activation curve with a large enough effect in the signal ratio in the repeat runs, not every such curve was filed as active; the % refers to the signal ratio)
In short: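 ER stress element reporter (bla) in HeLa. 1,500 cells/well, overnight attachment; 5 hr compound; 2 hr RT substrate; dual-emission fluorescence.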

[15] = target: Nuclear receptor ROR-gamma (Homo sapiens) (UniProt P51449); assay: qHTS assay to identify small molecule antagonists of the retinoid-related orphan receptor gamma (ROR-gamma) signaling pathway (AID 1159521; also: nearly all actives have a fitted effect of over 50% in size; also: potency is read from the fitted curve at half-maximal effect)
In short: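 Tet-on RORγ CHO cells carrying a ROR response element–luciferase reporter were pretreated with compounds for 2 h, then induced with 1 uM (final) doxycycline hyclate for 16 h at 37 C. Antagonism was read as decreased ONE-Glo luminescence.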

[16] = qHTS assay to identify small molecule agonists of the AP-1 signaling pathway - cell viability counter screen (AID 1159525; calls by dose curve; also: nearly all actives have a fitted effect of over 55% in size)
In short: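 Luminescent ATP readout (Cell Titer Glo, 30 min RT), normalised to DMSO and tetra n-octyl ammonium bromide controls. Cells were ME-180 AP-1-bla in 0.5% dialyzed FBS Opti-MEM, with a 5 h, 37 °C compound exposure.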

[17] = qHTS assay to identify small molecule agonists of the vitamin D receptor (VDR) signaling pathway - cell viability counter screen (AID 743224)
In short: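 VDR-bla cell line, quantitative HTS format; 16 h compound incubation (37C, 5% CO2); ATP-based CellTiter-Glo luminescence measured in the reporter assay wells.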

[18] = qHTS assay to identify small molecule agonists of the AP-1 signaling pathway (AID 1159526; calls by dose curve)
[19] = qHTS assay to identify small molecule antagonists of the retinoid-related orphan receptor gamma (ROR-gamma) signaling pathway - cell viability counter screen (AID 1159520); also: nearly all actives have a fitted effect of over 50% in size
In short: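 Cytotoxicity was read from cellular ATP (CellTiter-Glo luminescence) after 16 hr at 37 C with 1 uM doxycycline induction. The inducer was added 2 hr after compound transfer to Tet-on ROR gamma CHO cells.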

## CC(C)C(O)C(C)(C)CO (centres undefined)
[1]
  Potency: inactive
[2]
  outcome: inactive
[3]
  Potency: inactive
[4]
  Potency: inactive
[5]
  outcome: inactive
[6]
  Potency: inactive
[7]
  Potency: inactive
[8]
  Potency: inactive
[9]
  outcome: inactive
[10]
  outcome: inactive
[11]
  Potency: inactive
[12]
  outcome: inactive
[13]
  Potency: inactive
[14]
  Potency: inactive
[15]
  Potency: 22.4 µM (active)
[16]
  Potency: inactive

## CCCCCCCCCCCCCCCC(=O)OCC
[1]
  Potency: inactive
[2]
  outcome: inactive
[3]
  Potency: inactive
[4]
  Potency: inactive
[5]
  outcome: inactive
[6]
  Potency: inactive
[7]
  Potency: inactive
[8]
  Potency: inactive
[17]
  Potency: inactive
[11]
  Potency: inactive
[12]
  outcome: inactive
[13]
  Potency: inactive
[14]
  Potency: inactive
[15]
  Potency: inactive
[16]
  Potency: inactive
[18]
  outcome: inactive

## Cc1ccc(S(=O)(=O)NC(=O)NC2CCCCC2)cc1
[1]
  Potency: inactive
[2]
  outcome: inactive
[3]
  Potency: inactive
[4]
  Potency: inactive
[6]
  Potency: inactive
[8]
  Potency: inactive
[17]
  Potency: inactive
[11]
  Potency: inactive
[12]
  outcome: inactive
[13]
  Potency: inactive
[14]
  Potency: inactive
[19]
  Potency: inactive
[15]
  Potency: inactive
[18]
  outcome: inactive

## CCNc1nc(N)nc(Cl)n1
[1]
  Potency: inactive
[2]
  outcome: inactive
[4]
  Potency: inactive
[6]
  Potency: inactive
[8]
  Potency: inactive
[9]
  outcome: inactive
[17]
  Potency: inactive
[11]
  Potency: inactive
[12]
  outcome: inactive
[13]
  Potency: inactive
[14]
  Potency: inactive
[19]
  Potency: inactive
[16]
  Potency: inactive
[18]
  outcome: inactive

## BrC(Br)C(Br)Br
[1]
  Potency: inactive
[2]
  outcome: inactive
[3]
  Potency: inactive
[4]
  Potency: inactive
[6]
  Potency: inactive
[8]
  Potency: inactive
[9]
  outcome: inactive
[17]
  Potency: inactive
[11]
  Potency: inactive
[12]
  outcome: inactive
[13]
  Potency: inactive
[14]
  Potency: inactive
[15]
  Potency: inactive
[16]
  Potency: inactive
[18]
  outcome: inactive

## CCCCCCCC(=O)Oc1c(Br)cc(C#N)cc1Br
[1]
  Potency: inactive
[7]
  Potency: inactive
[8]
  Potency: inactive
[9]
  outcome: inactive
[10]
  outcome: inactive
[12]
  outcome: inactive
[13]
  Potency: inactive
[14]
  Potency: inactive
[15]
  Potency: 48.4 µM (active)
[16]
  Potency: inactive
[18]
  outcome: inactive

## O=S(=O)(O)CO
[1]
  Potency: inactive
[3]
  Potency: inactive
[6]
  Potency: inactive
[8]
  Potency: inactive
[9]
  outcome: inactive
[17]
  Potency: inactive
[12]
  outcome: inactive
[13]
  Potency: inactive
[14]
  Potency: inactive
[19]
  Potency: inactive
[16]
  Potency: inactive
[18]
  outcome: inactive

## CCCCCCCCCCCC(=O)OCC(O)CO (centres undefined)
[6]
  Potency: inactive
[8]
  Potency: inactive
[10]
  outcome: inactive
[12]
  outcome: inactive
[13]
  Potency: inactive
[14]
  Potency: inactive
[19]
  Potency: inactive
[15]
  Potency: inactive
[18]
  outcome: inactive

## Nc1nc2ccc(OC(F)(F)F)cc2s1
[2]
  outcome: inactive
[4]
  Potency: inactive
[8]
  Potency: inactive
[9]
  outcome: inactive
[10]
  outcome: inactive
[17]
  Potency: inactive
[12]
  outcome: inactive
[13]
  Potency: inactive
[14]
  Potency: inactive
[19]
  Potency: inactive
[15]
  Potency: inactive
[16]
  Potency: inactive

## CC(=O)N[C@@H](Cc1ccc(O)cc1)C(=O)O
[1]
  Potency: inactive
[2]
  outcome: inactive
[3]
  Potency: inactive
[4]
  Potency: inactive
[6]
  Potency: inactive
[8]
  Potency: inactive
[9]
  outcome: inactive
[10]
  outcome: inactive
[11]
  Potency: inactive
[12]
  outcome: inactive
[13]
  Potency: inactive
[14]
  Potency: inactive
[15]
  Potency: inactive
[16]
  Potency: inactive
[18]
  outcome: inactive
